# Laboratory results from the supplement of paper PMC8183993.
# “And” between values parts separate entries of the source, which are not always exact repeats. Equal values may be shown once. Where a name gives a salt, the structure may show the parent alone. ± gives the standard deviation of the averaged measurements. Whole data set: some 3,100 compounds, median “mean cytoplasmic OPP incorporation (global translation) relative to DMSO” near 100, cut for the lowest 2% near 56. This is one part of a sample in which the lowest values are shown more often than they occur.
# Test system: U2OS
# Test: mean cytoplasmic OPP incorporation (global translation) relative to DMSO (% of DMSO); higher = more protein synthesis
# Conditions: 10 µM; 24 h
# Experimental: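 Primary image-based screen in U2OS cells: compounds at 10 uM for 24 h, then a 1 h o-propargyl-puromycin (OPP) pulse, click labelling, and high-throughput microscopy. Mean cytoplasmic OPP intensity and nuclei count were normalised to DMSO wells within each plate (DMSO = 100) and averaged over triplicate plates.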
row,Structure (SMILES),mean cytoplasmic OPP incorporation
1,O=C(O)Cc1nn(Cc2ccc(Br)cc2F)c(=O)c2ccccc12 [Statil],98.2
2,COc1ccc(C(=O)NCc2cccnc2)cc1C(=O)NCc1cccnc1 [Picotamide monohydrate],98.8
3,Cc1cc(NC(=O)c2cccc(NC(=O)/C=C/CN(C)C)c2)ccc1Nc1nccc(-c2cccnc2)n1,96.1
4,Cc1ccc(NC(=O)c2ccc(CN3CCN(C)CC3)cc2)cc1Nc1nccc(-c2cccnc2)n1 [Imatinib mesylate],121 ± 11
5,CC(=O)Nc1ccc(C(=O)Nc2ccccc2N)cc1,57.3 ± 33
6,Nc1ccccc1NC(=O)c1ccc(CNc2nccc(-c3cccnc3)n2)cc1 [Mocetinostat (MGCD0103)],35.5
7,Cc1ccc(NC(=O)c2ccc(CN3CCN(C)CC3)cc2)cc1Nc1nccc(-c2cccnc2)n1 [Imatinib Mesylate],130
8,"Nc1ccccc1NC(=O)c1ccc(CNC(=O)OCc2cccnc2)cc1 [Entinostat (MS-275, SNDX-275)]",23.5
9,Cc1ccc(NC(=O)c2ccc(CN3CCN(C)CC3)cc2)cc1Nc1nccc(-c2cccnc2)n1 [Imatinib (STI571)],124
10,Cc1ccc(NC(=O)c2ccc(CN3CCN(C)CC3)cc2)cc1Nc1nccc(-c2cccnc2)n1 [Imatinib],120
11,O=c1nc2ccccc2c2n1CC(CN1CCN(c3ccccc3)CC1)N2 (stereo not drawn),101
12,O=C(O)c1ccccc1Nc1cccc2c1C(=O)c1cccc(Nc3ccccc3C(=O)O)c1C2=O,113
13,O=C(Cc1ccccc1)Nc1nc2ccc(Cl)cc2c2nc(-c3ccco3)nn12,104
14,CC(C)CC(NC(=O)OCC1c2ccccc2-c2ccccc21)C(=O)O (stereo not drawn),109
15,Brc1ccc(C2CN3CCSC3=N2)cc1 [L-p-Bromotetramisole oxalate],94.5
16,CCOC(=O)C=Cc1ccc(O)c(OC)c1 [Ferulic acid ethylester],103
17,COCC[n+]1c2c(n(Cc3cnccn3)c1C)C(=O)c1ccccc1C2=O,35
18,CC(C)NCC(O)COc1ccccc1-n1cccc1 (stereo not drawn) [Isamoltane hemifumarate],94.6
19,Nc1c(O)cc(O)cc1C=Cc1ccc(O)cc1 [Aminoresveratrol sulfate],100
20,CCC(=O)NC1CCc2cccc(OC)c2C1 (stereo not drawn),101
21,O=S1(=O)c2cccc3cccc(c23)N1CCCN1CCN(c2ccc(F)cc2)CC1 [Fananserin],103
22,CCCOC(=O)c1cc(O)c(O)c(O)c1 [N-Propyl gallate],123
23,COc1ccc(-c2nc(N3CCOCC3)c3sc(CN(C)c4ncc(C(=O)NO)cn4)cc3n2)cn1,86.6
24,CS(=O)(=O)N1CCN(Cc2cc3nc(-c4cccc5[nH]ncc45)nc(N4CCOCC4)c3s2)CC1 [Pictilisib (GDC-0941)],73.8
25,"Cc1c(CN2CCN(C(=O)[C@H](C)O)CC2)sc2c(N3CCOCC3)nc(-c3cnc(N)nc3)nc12 [Apitolisib (GDC-0980, RG7422)]",50.7
26,Cc1cc(Cc2cc(C)cc(C(C)(C)C)c2O)c(O)c(C(C)(C)C)c1,103

row,Structure (SMILES),mean cytoplasmic OPP incorporation
1,Cc1cc(C(=O)NNCc2ccccc2)no1 [Isocarboxazid],106
2,CC1(C)S[C@@H]2[C@H](NC(=O)Cc3ccccc3)C(=O)N2[C@H]1C(=O)O [Benzathine benzylpenicillin],104
3,CC1(C)OC2=C(C(=O)c3ccccc3C2=O)[C@H](NCc2ccccc2)[C@@H]1O,38.9
4,CC1(C)S[C@@H]2[C@H](NC(=O)Cc3ccccc3)C(=O)N2[C@H]1C(=O)O [Benzylpenicillin sodium],80.8
5,CC(C)Oc1ccc(-c2c[nH]cc2CN(C)CCN)cc1,100
6,CC(CCCCC(=O)Nc1ccc(C(F)(F)F)cc1)NCCc1cnc[nH]1 (stereo not drawn) [HTMT dimaleate],100
7,CC1(C)Oc2ccc(C#N)cc2[C@H](N2CCCC2=O)[C@H]1O [Cromakalim],98.1
8,"FC(F)(F)c1cc(COC2CCCNC2c2ccccc2)cc(C(F)(F)F)c1 [L-733,060 hydrochloride]",108
9,CCC(C)[C@H](NS(=O)(=O)c1cccc2ccccc12)C(=O)N[C@H](C=O)Cc1c[nH]c2ccccc12 (stereo partly drawn),102
10,C[n+]1cc2c3c(ccc2c2ccc4cc5c(cc4c21)OCO5)OCO3 [Sanguinarine chloride],42.4
11,COc1ccc2cc3[n+](cc2c1OC)CCc1cc2c(cc1-3)OCO2 [Berberine HCl],106
12,O=C1NC(=O)c2c1c(-c1ccccc1)cc1[nH]c3ccc(O)cc3c21,51.8
13,O=c1[nH]c2cc(Cl)ccc2c(O)c1-c1cccc(Oc2ccccc2)c1,103
14,CS(=O)(=O)CCNCc1nc(-c2ccc3ncnc(Nc4ccc(OCc5cccc(F)c5)c(Cl)c4)c3c2)cs1,102
15,N#Cc1cc2c(OCC(O)CN3CCN(C(c4ccccc4)c4ccccc4)CC3)cccc2[nH]1 (stereo not drawn),107
16,CCN(CC)CCCC(C)Nc1c2ccc(Cl)cc2nc2ccc(OC)cc12 (stereo not drawn) [Quinacrine dihydrochloride dihydrate],29.5
17,CCN(CCO)CCCC(C)Nc1ccnc2cc(Cl)ccc12 (stereo not drawn) [Hydroxychloroquine sulfate],102
18,CCN(CC)CCCC(C)Nc1ccnc2cc(Cl)ccc12 (stereo not drawn) [Chloroquine diphosphate],105
19,CCN(CC)CCCC(C)Nc1ccnc2cc(Cl)ccc12 (stereo not drawn) [Chloroquine],107
20,CCN(CCO)CCCC(C)Nc1ccnc2cc(Cl)ccc12 (stereo not drawn) [Hydroxychloroquine],93
21,O=C(CCCCCCC(=O)NO)NO [Suberoyl bis-hydroxamic acid],88.4
22,C[C@H](CCC(=O)NCC(=O)O)[C@H]1CC[C@H]2[C@@H]3CC[C@@H]4C[C@H](O)CC[C@]4(C)[C@H]3C[C@H](O)[C@]12C [Glycodeoxycholic acid],102
23,COc1ccc(-c2ccc3ncc4c(c3c2)n(-c2ccc(N3CCNCC3)c(C(F)(F)F)c2)c(=O)n4C)cn1,33.4 ± 16
24,CCC(=O)N1CCN(c2ccc(-n3c(=O)ccc4cnc5ccc(-c6cnc7ccccc7c6)cc5c43)cc2C(F)(F)F)CC1 [Torin 1],73
25,Nc1ccc(-c2ccc3ncc4ccc(=O)n(-c5cccc(C(F)(F)F)c5)c4c3c2)cn1 [Torin 2],67.6 ± 3.6
26,CCN(CC)CCNC(=O)c1c(C)[nH]c(/C=C2\C(=O)Nc3ccc(Cl)cc32)c1C,124

row,Structure (SMILES),mean cytoplasmic OPP incorporation
1,Cc1nnc(-c2ccc3occ(-c4ccc([S+](C)[O-])cc4)c3c2)o1 (stereo not drawn),105
2,"CCCCC[C@H](O)/C=C/C=C\CCCCCCCC(=O)O [13(S)-Hydroxy-9Z,11E-octadecadienoic acid]",99.3
3,CC(/C=C/C(=O)NO)=C\[C@@H](C)C(=O)c1ccc(N(C)C)cc1 [Trichostatin A],66.2 ± 33
4,CN1CCCN(C(=O)c2cccc(-c3ccc(/C=C4/C(=O)Nc5ccc(Cl)cc54)o3)c2)CC1,55.4
5,Cc1[nH]c(/C=C2\C(=O)Nc3ccc(S(=O)(=O)N(C)c4cccc(Cl)c4)cc32)c(C)c1C(=O)N1CCN(C)CC1,88.9
6,CN1CCN(C(=O)c2nc3ccc(Cl)cc3[nH]2)CC1,81.1
7,NCCCCCc1c[nH]cn1 [Impentamine dihydrobromide],99.3
8,Cc1cc(C)c(S(=O)(=O)Nc2ccccc2C(F)(F)F)c(C)c1,97.3
9,O=C(Nc1ccccc1-c1cn2c(CN3CCNCC3)csc2n1)c1cnc2ccccc2n1,48.8
10,Cc1cc(C(=O)O)sc1C(N)C(=O)O (stereo not drawn),104
11,COC(=O)[C@@H](N)CSC/C=C(\C)CC/C=C(\C)CCC=C(C)C [S-Farnesyl-L-cysteine methyl ester],95.9
12,CSc1ccc(/C=C2/C(C)=C(CC(=O)O)c3cc(F)ccc32)cc1 [Sulindac Sulfide],104
13,NS(=O)(=O)c1ccc(NC(=O)Nc2ccc(F)cc2)cc1,98.7
14,Nc1nc(Nc2ccc(S(N)(=O)=O)cc2)nn1C(=O)c1c(F)cccc1F,50.1
15,COc1ccc(CCN2CCN(CCCc3ccccc3)CC2)cc1OC,111
16,CCN(C(=O)CO)[C@H]1CN(/C(=N\C#N)Nc2cccc(OC(F)F)c2)N=C1c1ccc(Cl)c(Cl)c1,107
17,CCCCCCCCOC(=O)/C=C/c1ccc(O)c(O)c1 [n-Octyl caffeate],88.9
18,NC(N)=NCCC[C@H](NC(=O)[C@@H]1CCCN1C(=O)[C@H](N)Cc1ccccc1)C(=O)CCl,99.7
19,O=C(O)Cc1ccc(OCCNC[C@H](O)c2ccccc2)cc1 [ZD 2079 hydrochloride],103
20,Cc1cc(I)ccc1Nc1c(C(=O)NOCC2CC2)cc(F)c(F)c1F,97.5
21,CC(NC(=O)C(Cc1ccccc1)NC(=O)OCc1ccccc1)C(=O)CF (stereo not drawn),101
22,CC(C)C[C@@H](C=O)NC(=O)[C@H](CC(C)C)NC(=O)[C@H](CC(C)C)NC(=O)OCc1ccccc1,91.4 and 56.1
23,CCCC[C@@H](C=O)NC(=O)[C@H](CC(C)C)NC(=O)OCc1ccccc1 [Calpeptin],106 ± 7.2
24,"C[C@H](CC[C@@H]1OC1(C)C)[C@H]1CC[C@H]2[C@@H]3CC=C4C[C@@H](O)CC[C@]4(C)[C@H]3CC[C@]12C [24(S),25-Epoxycholesterol]",112
25,Cc1ccc(NC(=O)C(C)C)cc1C1CCN(Cc2ccc(Oc3ccc(F)c(F)c3)cc2)CC1,108
26,CC[C@H](C)[C@H](N)C1=N[C@H](C(=O)N[C@@H](CC(C)C)C(=O)N[C@H](CCC(=O)[O-])C(=O)N[C@H](C(=O)N[C@H]2CCCCNC(=O)[C@H](CC(N)=O)NC(=O)[C@@H](CC(=O)[O-])NC(=O)[C@H](Cc3cnc[nH]3)NC(=O)[C@@H](Cc3ccccc3)NC(=O)[C@H]([C@@H](C)CC)NC(=O)[C@@H](CCCN)NC2=O)[C@@H](C)CC)CS1.[Zn+2] [Bacitracin zinc],107
